Assay results published in PubChem BioAssay AID686979 (National Center for Advancing Translational Sciences (NCATS), 2013).
Hit rate of the full screen: of about 420,000 compounds, about 50,000 (12%) were called active. About 26% were inconclusive and are not listed. For the sample, actives were picked, then their nearest neighbours and some compounds at random. Unmarked numbers belong to inactive results. Calls come from the whole dose curve; as a rule, active = well fitted inhibition curve with a large enough effect; inconclusive = small, poorly fitted or top-dose-only effect; inactive = flat fitted curve, though single readings scatter.

assay: qHTS for Inhibitors of human tyrosyl-DNA phosphodiesterase 1 (TDP1): qHTS in cells in presence of CPT; conditions: chicken DT40 Tdp1-/-;hTDP1 cells + 20 nM CPT, ATP luminescence, 48 h; series mostly up to 46.2 µM; activity change, negative = growth inhibition: at the top concentration; note: nearly all actives have a fitted effect of over 55% in size
In short: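 Chicken DT40 Tdp1-/- cells stably complemented with human TDP1 were seeded at 400 cells/well in medium containing 20 nM camptothecin, exposed to pin-transferred compounds, and grown at 37 °C for at least 48 hr. Viability was read as ATP luminescence.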
% is set by controls: 0 for no effect and ±100 for the full control effect; potency is the fitted concentration of half-maximal effect.

Row | Compound | activity change, negative = growth inhibition | Potency
1 | NS(=O)(=O)c1ccc(CCNC(=O)CCCCCn2c(=O)[nH]c3ccccc3c2=O)cc1 | -16.3% | –
2 | Cc1ccc(S(=O)(=O)N(CC(=O)Nc2ccc(Cl)cc2Cl)c2ccccc2C)cc1 | – | 18.4 µM (active)
3 | COCCCNC(=S)N(CCN(C)C)Cc1cc2cc3c(cc2[nH]c1=O)OCCO3 | -2.43% | –
4 | Cc1cn(C)c(CC(=O)NCc2ccc(Cl)cc2)c1C(=O)O | – | inactive
5 | COc1cc(NS(=O)(=O)c2ccc(N/C=C(\C=O)c3nc4cc(Cl)ccc4o3)cc2)nc(OC)n1 | -24.7% | –
6 | CCOC(=O)Cn1nnnc1C | 2.09% | –
7 | Nc1nc(Sc2ncccc2[N+](=O)[O-])n[nH]1 | -12% | –
8 | CN(Cc1cccnc1)C(=O)c1cc(COc2ccc3ncccc3c2)on1 | – | 4.61 µM (active)
9 | CCOc1ccc(-n2c(SCC(=O)Nc3cc(C(=O)O)ccc3Cl)nc3ccccc3c2=O)cc1 | -13.7% | –
10 | O=C(CSc1ncnc2c1oc1ccccc12)NC1CCCC1 | -20.3% | –
11 | COc1ccc(C(=O)NCCNc2ccc([N+](=O)[O-])cn2)cc1 | -12.2% | –
12 | CCOC(=O)c1c(NC(=O)CSc2nnc(C)c(=O)[nH]2)sc2c1CCC2 | -7.67% | –
13 | COc1ccc2[nH]c3c(C)c4cc[n+](C)cc4c(C)c3c2c1 | – | 0.259 µM (active)
14 | CCOC(=O)N1CCN(C(=O)c2ccc(S(=O)(=O)Nc3cccc(C(F)(F)F)c3)cc2)CC1 | – | 16.4 µM (active)
15 | C/C(N)=C(/C#N)C(=O)COC(=O)c1cc(-c2ccc(C)cc2)nc2ccccc12 | -28.9% | –
16 | CCn1c(SCc2cccc(C(=O)O)c2)nnc1-c1ccc(Cl)cc1 | 4.66% | –
17 | Cc1sc(NC(=O)C2=COCCO2)c(C#N)c1C | -13.9% | –
18 | CCOc1cccc(-c2nn3c(-c4ccccn4)nnc3s2)c1 | -21.1% | –
19 | C[C@@H](C(=O)N1CCNCC1)n1cc(CCC(=O)O)nn1 | -8.56% | –
20 | CCOC(=O)CSc1nc2sc3c(c2c(=O)[nH]1)CC(C)(C)OC3 | -16.6% | –
21 | CCOc1ccc(Br)cc1S(=O)(=O)Nc1ccc(S(=O)(=O)Nc2cc(C)on2)cc1 | 7.48% | –
22 | CCc1ccc2[nH]c(=O)c(Cc3ccccc3)c(O)c2c1 | -29.7% | –
23 | S=C(Nc1ccc(Br)cc1)NC1CCN(Cc2ccccc2)CC1 | – | 16.4 µM (active)
24 | Cc1nc(N)sc1-c1ccccc1 | -0.668% | –
25 | CC1CCCCN1S(=O)(=O)c1ccc(C(=O)Nc2nnc(-c3cccs3)o2)cc1 (stereo not drawn) | – | 6.51 µM (active)
26 | O=C(C[C@H]1C[C@H](C(=O)N2CCOCC2)[C@@]2(CCC3CCCC3)c3[nH]c4ccc(Cl)cc4c3CCN2C1=O)NCc1ccco1 | – | 20.6 µM (active)

Row | Compound | activity change, negative = growth inhibition | Potency
27 | CC(O)c1nc2c(c(=O)n(C)c(=O)n2C)n1C (stereo not drawn) | 5.09% | –
28 | O=[N+]([O-])c1cc(Br)c(O)c(/C=N/Nc2nc3ccccc3s2)c1 | – | 8.2 µM (active)
29 | CCOc1ccc(C2c3[nH]c4ccccc4c3CCN2Cc2cn(CC)nc2C)cc1 (stereo not drawn) | -6.24% | –
30 | CN(C)S(=O)(=O)c1cc(C(=O)Nc2ccn(C)n2)c(Cl)cc1Cl | -4.09% | –
31 | O=C(c1cc2ccccc2o1)N1CCN(c2cccc(C(F)(F)F)c2)CC1 | 1.06% | –
32 | COC(=O)C1=C(Nc2ccc(OC)cc2)C=C(C)C(C(=O)OC)C1c1ccc(C)cc1 (stereo not drawn) | – | 16.4 µM (active)
33 | Cc1nc(CN(C)C(=O)CC2C(=O)NCCN2Cc2ccc(F)cc2)cs1 (stereo not drawn) | 1.54% | –
34 | CCOc1ccc(C)cc1S(=O)(=O)NC1CCCCCC1 | -28.6% | –
35 | Cc1sc2ncn(CC(=O)NCCN(C)C)c(=O)c2c1S(=O)(=O)N1CCC(C)CC1 | -0.026% | –
36 | O=C(c1ccccc1)c1cc(-c2ccccn2)c(N2CCOCC2)s1 | -16.3% | –
37 | COc1ccc(C(=O)Nc2ccccc2C(=O)N/N=C/c2ccc(O)c(OC)c2)cc1 | – | 16.4 µM (active)
38 | CC1=C(C/C=C(\C)CCCC(C)CCCC(C)CCCC(C)C)C(=O)c2ccccc2C1=O (stereo not drawn) | -6.7% | –
39 | CN(C)c1ccc(C(CNC(=O)c2ccc(F)cc2)c2c[nH]c3ccccc23)cc1 (stereo not drawn) | – | 18.4 µM (active)
40 | Cc1ccc(S(=O)(=O)CC(=O)Nc2nnc(C)s2)cc1 | 10.5% | –
41 | Cc1ccccc1CN1C(=O)CSCC1(C)C(=O)Nc1c(C)cccc1C (stereo not drawn) | -1.64% | –
42 | NC(=O)CN1CCCC1c1ccc2c(c1)OCCO2 (stereo not drawn) | -5.42% | –
43 | Cc1ccc(NS(=O)(=O)c2ccc(C(=O)NCCCN3CCOCC3)cc2)cc1 | -19.6% | –
44 | CCN1CCN(C(=O)C2CCN(S(=O)(=O)c3cc(Cl)ccc3Cl)CC2)CC1 | 3.59% | –
45 | OC(CNCc1ccc2c(c1)OCO2)COc1ccccc1 (stereo not drawn) | -2.53% | –
46 | CCCCc1nn2c(=O)cc(COC(=O)c3ccccc3NC(=O)C(C)(C)C)nc2s1 | -2.59% | –
47 | Cc1cc(C)c(NC(=O)c2cc3sc(Cl)cc3n2C)c(C)c1 | -28.3% | –
48 | CC(C)COc1ccc(C(=O)NNC(=O)CCC(=O)c2cccs2)cc1 | -2.08% | –
49 | Cc1ccc(Oc2nc3ccccc3n3c(C)nnc23)cc1 | -14.2% | –
50 | COc1ccc(CNC(=O)COC(=O)c2c(C)nn(-c3ccccc3)c2C)cc1OC | -1.35% | –
51 | S=c1[nH]nc(NCCc2ccccc2)s1 | -3.43% | –
52 | COc1ccc(CCN2C(=O)CC(N3CCC(C(N)=O)CC3)C2=O)cc1OC (stereo not drawn) | – | 25.9 µM (active)

Row | Compound | activity change, negative = growth inhibition | Potency
53 | Cc1noc(C)c1C(=O)N1CCOCC1 | -8.25% | –
54 | CNc1ccc(NC(C)=O)cc1[N+](=O)[O-] | -7.93% | –
55 | CCCOc1cc(C)c(S(=O)(=O)n2nnc3ccccc32)cc1C | 2.86% | –
56 | COc1cc(OC)c(C2C=C(C(=O)O)Nc3ncnn32)cc1OC (stereo not drawn) | 0.986% | –
57 | CCc1c(C)nc(N)n2c(SCC(=O)NC3CCCCC3)nnc12 | -9.06% | –
58 | O=C(CCc1nnc2ccc(NCc3ccccc3Cl)nn12)NCC1CCN(C2CCCC2)C1 (stereo not drawn) | 9.38% | –
59 | O=C(O)c1ccc(NC(=O)c2ccc(COc3ccc(Cl)cc3)o2)cc1 | -22.3% | –
60 | Cn1cnc(S(=O)(=O)Nc2ccc3c(c2)OCCO3)c1 | -11.7% | –
61 | O=C(Nc1ccc2nc(SCC(=O)N3CCc4ccccc43)sc2c1)c1ccccc1F | -18.9% | –
62 | COc1cccc(C(NC(C)=O)c2nc(-c3cnc4ccccc4c3)cs2)c1 (stereo not drawn) | -3% | –
63 | CCCCN(C(=O)C1=NN(c2cc(C)ccc2C)C(=O)CC1)c1c(N)n(CCC)c(=O)[nH]c1=O | -5.86% | –
64 | COCCNC(=O)C(OC(=O)c1cccs1)c1ccc(F)cc1 (stereo not drawn) | 2.93% | –
65 | Cc1nc(-c2ccc([N+](=O)[O-])cc2)c(-c2ccccc2)o1 | -23% | –
66 | Cc1ccc(OCC(=O)NCCCNC(=O)c2cccnc2)cc1C | -10.9% | –
67 | O=C(CCNS(=O)(=O)c1ccccc1)NCCCc1ccccc1 | -1.9% | –
68 | Cn1c(=O)nc2n(-c3ccc(Br)cc3)c3cccc(Cl)c3cc-2c1=O | 5.86% | –
69 | COc1ccc(-c2ccc(CN3C(CC(C)C)C(=O)N(Cc4cn(CC5CCCCC5)nn4)CCS3(=O)=O)cc2)cn1 (stereo not drawn) | – | 20.6 µM (active)
70 | CCN(C(=O)COC(=O)Cc1c(F)cccc1Cl)c1c(N)n(Cc2ccccc2)c(=O)[nH]c1=O | 1.95% | –
71 | O=C(c1cc(C(F)(F)F)cc(C(F)(F)F)c1)N1CCC[C@@]2(CCN(c3ccccn3)C2)C1 | – | 16.4 µM (active)
72 | CC(CNC(=O)c1nnc(Cc2cccc(F)c2)o1)c1ccccc1 (stereo not drawn) | -28.6% | –
73 | COc1cc(C(=O)NCCOC(=O)c2cccc(N(C)C)c2)cc(OC)c1OC | 7.13% | –
74 | Cc1[nH]n(-c2ccc(Cl)cc2)c(=O)c1/C=N/n1c(C)nc2ccccc2c1=O | – | 20.6 µM (active)
75 | Cc1cccc(NC(=O)c2ccc(S(=O)(=O)N(C)CC3CCCO3)cc2)c1C (stereo not drawn) | -4.33% | –
76 | CCNC(=O)CC1C(=O)N(c2ccc(F)cc2)C(=O)N1Cc1ccc(C)cc1 (stereo not drawn) | -0.743% | –
77 | CC(OC(=O)c1cccnc1Cl)C(=O)NC1CCCCC1 (stereo not drawn) | 2.06% | –
78 | CCN(C(=O)COC(=O)c1c(C)nn(-c2ccccc2)c1Cl)c1c(N)n(Cc2ccccc2)c(=O)[nH]c1=O | 7.19% | –

Row | Compound | activity change, negative = growth inhibition | Potency
79 | Cc1c(NS(=O)(=O)c2ccc(Cl)cc2)c(=O)n(-c2ccccc2)n1C | -2.45% | –
80 | C/C(CC(=O)NC(C)(C)C)=N\NC(=O)c1ccco1 | 5.55% | –
81 | O=C(CCC1CCCN(Cc2ccc(O)c(Cl)c2)C1)NCc1ccccc1F (stereo not drawn) | -19% | –
82 | CC1(C(=O)NS(=O)(=O)c2cccc(F)c2)CCN1C(=O)Cc1cc(F)ccc1F (stereo not drawn) | -10.9% | –
83 | COc1ccc(Cn2c(=O)[nH]c3cc(C(=O)N4CCN(C(=O)c5ccco5)CC4)ccc3c2=O)cc1 | – | 11.2 µM (active)
84 | O=C(NCc1ccc(Cl)c(Cl)c1)c1cccnc1 | -25.4% | –
85 | COc1ccc(CCn2c(=N)c(C(=O)NCC3CCCO3)cc3c(=O)n4cccc(C)c4nc32)cc1OC (stereo not drawn) | – | 5.17 µM (active)
86 | COC(=O)CCc1sc(Nc2ccc(Br)cc2)nc1-c1ccc(OC)cc1 | – | 23.1 µM (active)
87 | O=C(CSc1nc2ccccc2c(=O)n1CCCO)NC1CC1 | -3.57% | –
88 | CC(C)Cc1oc(C(=O)O)cc1CN | -6.65% | –
89 | COc1cccc(CC(=O)OCC(=O)NCc2ccc3c(c2)OCO3)c1 | -6.33% | –
90 | Cc1ccc(NS(=O)(=O)c2ccc(F)cc2)nc1 | -7.37% | –
91 | O=C(CCS(=O)(=O)c1cc(Br)cc2c1N(C(=O)C1CC1)CC2)Nc1ccc(C(F)(F)F)cc1 | -13.6% | –
92 | CCc1ccc([C@@H]2CC(=O)[C@@H]3CN(S(=O)(=O)c4ccc(C)cc4)[C@H](c4ccc(Cl)cc4)C[C@@H]3N2S(=O)(=O)c2ccc(C)cc2)cc1 | -4.59% | –
93 | CC(C)CCNC(=O)c1ccc2c(Cl)c3c(nc2c1)CCC3 | 0.827% | –
94 | CCN(CC)CCn1c2c(c(SCC(=O)Nc3ccc(C(C)C)cc3)nc1=O)CCC2 | -2.66% | –
95 | O=C(Nc1cccc2ccccc12)N1CCN(Cc2ccc3c(c2)OCO3)CC1 | -19.1% | –
96 | CC1CCCCN1Cc1c(O)ccc2c(=O)c(-c3cccc(Cl)c3)c(C(F)(F)F)oc12 (stereo not drawn) | -14.3% | –
97 | O=C(Nc1ccc(OC(F)(F)F)cc1)c1ccc2c(c1)no[n+]2[O-] | – | 4.11 µM (active)
98 | CC(C)(C)[C@H]1C=C(C(=O)NCc2ccccc2)O[C@@H](OCc2ccc(CO)cc2)C1 | – | 18.4 µM (active)
99 | Cc1ccc2c(O)c(Cc3ccccc3)c(=O)[nH]c2n1 | -7.61% | –
100 | COc1ccc(S(=O)(=O)N2CCC(C(=O)NCCC(=O)NCCc3cccc(F)c3)CC2)cc1 | -23.3% | –
101 | Cn1c(=O)c2c(nc(NCCc3ccccc3)n2Cc2ccccc2)n(C)c1=O | – | 5.8 µM (active)
102 | COc1ccc2[nH]c3c(c2c1)CCN1C(=O)C(CC(=O)NCc2cccc(C(F)(F)F)c2)C[C@H](C(=O)N2CCOCC2)[C@@]31C (stereo partly drawn) | -25.6% | –
103 | CC(=O)Nc1ccc(-c2ccnc3c2CC(C(=O)NC(C)C)O3)cc1 (stereo not drawn) | -23.4% | –
